Data: PubChem BioAssay AID1159580 (chemical genetic matrix, 2015)
Several values for one entry are separate records, joined by “and”; a condition that tells them apart may be missing. Equal entries are not always repeated. In all, about 5,500 compounds went through this assay and about 2,000 (36%) were called active. Inconclusive results (about 18%) are left out. Cut-off read from the data, not from the text of the source: active = normalized growth mostly below about 0.91 (no sharp cut-off); inconclusive = no clear call, values can overlap the other calls; inactive = mostly above about 0.92. The list shows a part of the results.

Test: chemical genetic growth profiling, strain panel (AID 1159580);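 note: tested at 20 µM; growth read once vehicle control cultures reached saturation at 30 °C; 1 = growth at the plate median or of vehicle wells; lower values mean less growth of the strain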
Conditions: growth OD
[1] = S. cerevisiae deletion strains, locus YAL013W, strain DEP1, stronger effect = lower value
[2] = S. cerevisiae deletion strains, locus YDR150W, strain NUM1, stronger effect = lower value
[3] = S. cerevisiae deletion strains, locus YJR075W, strain HOC1, stronger effect = lower value
[4] = S. cerevisiae deletion strains, locus YMR263W, strain SAP30, stronger effect = lower value
[5] = S. cerevisiae deletion strains, locus YNL128W, strain TEP1, stronger effect = lower value
[6] = S. cerevisiae deletion strains, locus YNL153C, strain GIM3, stronger effect = lower value
[7] = S. cerevisiae deletion strains, locus YBR229C, strain ROT2, stronger effect = lower value
[8] = S. cerevisiae deletion strains, locus YDL101C, strain DUN1, stronger effect = lower value
[9] = S. cerevisiae deletion strains, locus YEL061C, strain CIN8, stronger effect = lower value
[10] = S. cerevisiae deletion strains, locus YGR078C, strain PAC10, stronger effect = lower value
[11] = S. cerevisiae deletion strains, locus YHR030C, strain SLT2, stronger effect = lower value
[12] = S. cerevisiae deletion strains, locus YJR043C, strain POL32, stronger effect = lower value
[13] = S. cerevisiae deletion strains, locus YLR039C, strain RIC1, stronger effect = lower value
[14] = S. cerevisiae deletion strains, locus YLR262C, strain YPT6, stronger effect = lower value
[15] = S. cerevisiae deletion strains, locus YMR307W, strain GAS1, stronger effect = lower value
[16] = S. cerevisiae deletion strains, locus YPL241C, strain CIN2, stronger effect = lower value

Measured: normalized growth

CN1C2CCC1CC(NC(=O)c1nn(C)c3ccccc13)C2 (stereo unspecified)
inactive: [1] 1.02 | S. cerevisiae deletion strains, locus YAL040C, strain CLN3, stronger effect = lower value 1.01 | S. cerevisiae deletion strains, locus YCL061C, strain MRC1 (second series), stronger effect = lower value 1.01 | [2] 1 | S. cerevisiae deletion strains, locus YDR363W, strain ESC2, stronger effect = lower value 1 | S. cerevisiae deletion strains, locus YER002W, strain NOP16, stronger effect = lower value 0.992 | [3] 1.01 | [4] 0.999 | [5] 0.987 | [6] 0.999 | S. cerevisiae deletion strains, locus YNL175C, strain NOP13, stronger effect = lower value 1.01 | S. cerevisiae deletion strains, locus YNL197C, strain WHI3, stronger effect = lower value 1.01 | S. cerevisiae deletion strains, locus YNL224C, strain SQS1, stronger effect = lower value 1 | S. cerevisiae deletion strains, locus YOR083W, strain WHI5 (second series), stronger effect = lower value 1.02

COc1ccc(NC(=O)C(C)c2ccc(CC(C)C)cc2)cc1 (stereo unspecified)
active: [7] 0.897 | S. cerevisiae deletion strains, locus YCL061C, strain MRC1, stronger effect = lower value 0.848 | [10] 0.886 | S. cerevisiae deletion strains, locus YHR087W, strain rtc3, stronger effect = lower value 0.824 | [12] 0.907 | [3] 0.804 | S. cerevisiae deletion strains, locus YKL190W, strain CNB1, stronger effect = lower value 0.914 | [13] 0.527 | [14] 0.46 | S. cerevisiae deletion strains, locus YMR219W, strain ESC1, stronger effect = lower value 0.94 | S. cerevisiae deletion strains, locus YNR030W, strain Alg12, stronger effect = lower value 0.872 | [16] 0.858
inactive: [1] 0.976 | [8] 0.956 | S. cerevisiae deletion strains, locus YDL134C, strain PPH21, stronger effect = lower value 0.965 | [2] 0.91 | [9] 0.943 | [11] 0.916 | S. cerevisiae deletion strains, locus YLR058C, strain SHM2 (second series), stronger effect = lower value 0.974 | S. cerevisiae deletion strains, locus YLR085C, strain ARP6, stronger effect = lower value 0.878 | S. cerevisiae deletion strains, locus YML094W, strain GIM5, stronger effect = lower value 0.903 | [4] 0.963 | [15] 0.774 | [6] 0.932 | S. cerevisiae deletion strains, locus YNL298W, strain CLA4 (second series), stronger effect = lower value 0.937 | S. cerevisiae deletion strains, locus YNL322C, strain KRE1, stronger effect = lower value 0.967 | S. cerevisiae deletion strains, locus YPL055C, strain LGE1, stronger effect = lower value 0.838 | S. cerevisiae deletion strains, locus YPR135W, strain CTF4, stronger effect = lower value 0.855

CC(=O)Nc1ccc(OCC(O)CNC(C)C)cc1 (stereo unspecified)
inactive: S. cerevisiae deletion strains, locus YBR021W, strain FUR4, stronger effect = lower value 1.01 | [7] 1 | S. cerevisiae deletion strains, locus YCL029C, strain bik1, stronger effect = lower value 0.995 | S. cerevisiae deletion strains, locus YDL035C, strain GPR1, stronger effect = lower value 1.01 | S. cerevisiae deletion strains, locus YDL074C, strain BRE1, stronger effect = lower value 1.02 | [8] 1.01 | S. cerevisiae deletion strains, locus YDL185W, strain tfp1, stronger effect = lower value 1.01 | S. cerevisiae deletion strains, locus YDL192W, strain arf1, stronger effect = lower value 1 | S. cerevisiae deletion strains, locus YDR101C, strain arx1, stronger effect = lower value 1.02 | [2] 1.01 | S. cerevisiae deletion strains, locus YDR162C, strain NBP2, stronger effect = lower value 1.01 | S. cerevisiae deletion strains, locus YDR318W, strain mcm21, stronger effect = lower value 1 | S. cerevisiae deletion strains, locus YDR388W, stronger effect = lower value 1 | S. cerevisiae deletion strains, locus YDR502C, strain sam2, stronger effect = lower value 0.99 | [9] 1.01 | S. cerevisiae deletion strains, locus YER110C, stronger effect = lower value 1 | S. cerevisiae deletion strains, locus YER155C, strain BEM2, stronger effect = lower value 1.01 | S. cerevisiae deletion strains, locus YER167W, strain BCK2, stronger effect = lower value 1.01 | S. cerevisiae deletion strains, locus YGL078C, strain dbp3, stronger effect = lower value 0.999 | S. cerevisiae deletion strains, locus YGL086W, strain mad1, stronger effect = lower value 1 | S. cerevisiae deletion strains, locus YGL248W, strain PDE1, stronger effect = lower value 1 | [10] 1.01 | S. cerevisiae deletion strains, locus YGR135W, strain pre9, stronger effect = lower value 0.996 | S. cerevisiae deletion strains, locus YGR229C, strain SMI1, stronger effect = lower value 1 | S. cerevisiae deletion strains, locus YGR252W, strain gcn5, stronger effect = lower value 0.975 | [11] 1.01 and 0.983 | S. cerevisiae deletion strains, locus YHR079C, strain IRE1 (second series), stronger effect = lower value 0.999 | S. cerevisiae deletion strains, locus YHR079C, strain IRE1, stronger effect = lower value 0.978 | S. cerevisiae deletion strains, locus YHR094C, strain hxt1, stronger effect = lower value 0.999 | S. cerevisiae deletion strains, locus YHR129C, strain ARP1, stronger effect = lower value 1.01 | S. cerevisiae deletion strains, locus YHR200W, strain rpn10, stronger effect = lower value 1.01 | S. cerevisiae deletion strains, locus YIL066C, strain RNR3, stronger effect = lower value 1.01 | S. cerevisiae deletion strains, locus YIL073C, strain SPO22, stronger effect = lower value 1.03 | S. cerevisiae deletion strains, locus YIL125W, strain kgd1, stronger effect = lower value 1 | S. cerevisiae deletion strains, locus YIR030C, strain dcg1, stronger effect = lower value 0.995 | S. cerevisiae deletion strains, locus YJL095W, strain BCK1, stronger effect = lower value 1.02 and 0.982 | S. cerevisiae deletion strains, locus YJL134W, strain LCB3, stronger effect = lower value 1.01 | S. cerevisiae deletion strains, locus YJL168C, strain set2, stronger effect = lower value 1 | S. cerevisiae deletion strains, locus YJL187C, strain SWE1 (second series), stronger effect = lower value 1.02 | [12] 1.01 | S. cerevisiae deletion strains, locus YJR066W, strain TOR1, stronger effect = lower value 0.965 | S. cerevisiae deletion strains, locus YKL009W, strain mrt4, stronger effect = lower value 0.991 | S. cerevisiae deletion strains, locus YKL068W, stronger effect = lower value 1 | S. cerevisiae deletion strains, locus YKL085W, strain MDH1 (second series), stronger effect = lower value 1.01 | S. cerevisiae deletion strains, locus YKL085W, strain MDH1, stronger effect = lower value 1.01 | S. cerevisiae deletion strains, locus YKR001C, strain vps1, stronger effect = lower value 1 | [13] 1.05 | S. cerevisiae deletion strains, locus YLR058C, strain SHM2, stronger effect = lower value 1.01 | S. cerevisiae deletion strains, locus YLR102C, strain apc9, stronger effect = lower value 0.996 | S. cerevisiae deletion strains, locus YLR113W, strain HOG1, stronger effect = lower value 1.01 | [14] 1.03 | S. cerevisiae deletion strains, locus YLR268W, strain sec22, stronger effect = lower value 0.998 | S. cerevisiae deletion strains, locus YLR330W, strain CHS5, stronger effect = lower value 1.01 | S. cerevisiae deletion strains, locus YLR342W, strain FKS1 (second series), stronger effect = lower value 1.02 | S. cerevisiae deletion strains, locus YLR371W, strain rom2, stronger effect = lower value 1.01 | S. cerevisiae deletion strains, locus YLR418C, strain cdc73, stronger effect = lower value 0.981 | S. cerevisiae deletion strains, locus YML016C, strain PPZ1, stronger effect = lower value 1.01 | S. cerevisiae deletion strains, locus YML032C, strain rad52, stronger effect = lower value 1.02 | S. cerevisiae deletion strains, locus YML124C, strain tub3, stronger effect = lower value 0.998 | S. cerevisiae deletion strains, locus YMR078C, strain ctf18, stronger effect = lower value 1 | S. cerevisiae deletion strains, locus YMR223W, strain ubp8, stronger effect = lower value 0.985 | [15] 0.965 | S. cerevisiae deletion strains, locus YNL067W, strain RPL9B, stronger effect = lower value 1.02 | [5] 1.02 | [6] 1.02 | S. cerevisiae deletion strains, locus YNL183C, strain NPR1, stronger effect = lower value 0.938 | S. cerevisiae deletion strains, locus YNL233W, strain BNI4, stronger effect = lower value 1 | S. cerevisiae deletion strains, locus YNL250W, strain rad50, stronger effect = lower value 0.996 | S. cerevisiae deletion strains, locus YNL271C, strain bni1, stronger effect = lower value 0.992 | S. cerevisiae deletion strains, locus YNL298W, strain CLA4, stronger effect = lower value 1 | S. cerevisiae deletion strains, locus YNL307C, strain MCK1, stronger effect = lower value 1 | S. cerevisiae deletion strains, locus YNR052C, strain pop2, stronger effect = lower value 1.01 | S. cerevisiae deletion strains, locus YOL012C, strain htz1 0.693 | S. cerevisiae deletion strains, locus YOL147C, strain pex11, stronger effect = lower value 0.999 | S. cerevisiae deletion strains, locus YOR061W, strain CKA2, stronger effect = lower value 1.01 | S. cerevisiae deletion strains, locus YOR069W, strain VPS5, stronger effect = lower value 1.01 | S. cerevisiae deletion strains, locus YOR136W, strain idh2, stronger effect = lower value 0.999 | S. cerevisiae deletion strains, locus YOR144C, strain elg1, stronger effect = lower value 0.998 | S. cerevisiae deletion strains, locus YOR184W, strain ser1, stronger effect = lower value 1.01 | S. cerevisiae deletion strains, locus YOR231W, strain MKK1, stronger effect = lower value 0.965 | S. cerevisiae deletion strains, locus YOR316C, strain cot1, stronger effect = lower value 0.997 | [16] 1.01 | S. cerevisiae deletion strains, locus YPL256C, strain CLN2, stronger effect = lower value 0.973 | S. cerevisiae deletion strains, locus YPR119W, strain clb2, stronger effect = lower value 1 | S. cerevisiae deletion strains, locus YPR141C, strain kar3, stronger effect = lower value 0.985 | S. cerevisiae deletion strains, locus YPR163C, strain tif3, stronger effect = lower value 1.01 | S. cerevisiae deletion strains, locus YPR167C, strain met16, stronger effect = lower value 1 | S. cerevisiae deletion strains, strain wtn01, stronger effect = lower value 0.979 | S. cerevisiae strains, strain wild type, stronger effect = lower value 1.01
